The record followed here is ChEMBL document CHEMBL3988442, “University of Dundee, Small-Polar-MMV Screening Library” (2021).

This experiment concerns Leishmania donovani. The experiment is described as follows: Leishmania intramacrophage assay. It counts as functional, organism-based. Also noted: scale not given: in the data most compounds retested in dose-response had high values.

Each structure is given as a SMILES string. Among all 69,000 compounds or so, about 1,000 (1.4%) showed an effect of 50% or more. This excerpt belongs to a sample that is enriched for strong results.

Regarding `Cc1noc(C)c1CN1CC[C@H]2C[C@@H](c3nccs3)O[C@@H]2C1`, for the setting “30 µM, 30.03 µM”, the “Percent Effect” value amounted to 15.1%. `CCS(=O)(=O)NC[C@]12COC[C@H]1CN(Cc1cccnc1OC)C2.O=C(O)C(F)(F)F.O=C(O)C(F)(F)F`: where the note is “30.3 µM, […]”, the “Percent Effect” value is recorded as -3.146%. Regarding `Cc1cccc(-c2ncc(CNC(C)Cc3ncccc3C)cn2)c1` (centres undefined), the “Percent Effect” value (30.3 µM, […]) is -19.51%. In the case of `Cc1oncc1C(=O)N1CC[C@H]2[C@H](C[C@@H](CN3CCCC3)N2C)C1.O=C(O)C(F)(F)F.O=C(O)C(F)(F)F`, the “Percent Effect” value (30.3 µM, […]) is given as 25.5%. For `Cc1cccc(C)c1NC(=O)CNC(C)Cc1ccsc1` (centres undefined), the “Percent Effect” value (30.3 µM, […]) came to 11.71%. The same measure, in the same setting: for `Cc1ccc(CN2CCO[C@H]3[C@@H](OCc4cccnc4)CC[C@@H]32)o1.O=C(O)C(F)(F)F.O=C(O)C(F)(F)F` the value was 19.54%; for `Cl.Cl.Fc1ccc2c(c1)C1(CCNCC1)CC2NC1CC1` (centres undefined), 27.52%; for `Cc1ccc(O[C@@H]2C[C@H]3CN(C(=O)Cc4ccccn4)CCN3C2)cc1.O=C(O)C(F)(F)F.O=C(O)C(F)(F)F`, 11.94%. Turning to `Oc1cccc2ccc(CN3CCC4(CCNCC4)C3)nc12`, the “Percent Effect” value (30.3 µM, […]) is recorded as 61.55%. Same read-out and setting: the figure for `O=C(O)C(F)(F)F.O=C(O)C(F)(F)F.c1cncc(OC[C@@]23CCO[C@@H]2CCN(Cc2cccs2)C3)c1` is 13.49%. Regarding `CCc1ncc(CN(CCc2ccccc2)Cc2cccs2)cn1.O=C(O)CC(O)(CC(=O)O)C(=O)O`, for the setting “30.3 µM, […]”, the “Percent Effect” value is reported as -1.419%.

For `Cc1cc(N2CCC(NC(C)Cc3ccsc3)CC2)nc(N)n1` (centres undefined), the “Percent Effect” value (30.3 µM, […]) was 71.35%.

Turning to `c1ccc(-c2ncc(CN3CCC4(CCNCC4)C3)cn2)cc1`, for the setting “30.3 µM, […]”, the “Percent Effect” value was found to be 24.37%. `Cc1cc(CC(C)NC2CCSCC2)[nH]n1` (centres undefined): the “Percent Effect” value (30.3 µM, […]) amounted to 3.441%. Still for that read-out and setting: for `CC(Cc1cccc(F)c1)NCc1cnc(N2CCN(C)CC2)nc1` (centres undefined) the value was 97.99%; for `Cc1cc(N2CCC(NC(C)Cc3ccsc3)CC2)nc(C)n1` (centres undefined), 70.01%. Consider `Cc1cccc(-c2ncc(CNC(C)Cc3ccncc3)cn2)c1` (centres undefined), for which, for the setting “30.3 µM, […]”, the “Percent Effect” value is on record as -22.9%. Still for that read-out and setting: for `CCOC(=O)N1CCC(NC(C)Cc2cc(C)n[nH]2)CC1` (centres undefined) the value was 11.64%.

With `O=C(O)C(F)(F)F.O=C1Nc2ccccc2C12CCN(Cc1nccs1)CC2`, the “Percent Effect” value (30.3 µM, […]) turned out to be 18.81%. The same measure, in the same setting: for `Fc1cnccc1CN1CCC2(CCNCC2)C1` the value was 25.89%; for `Cc1cc(CC(C)NC2CCN(CC(C)C)CC2)[nH]n1` (centres undefined), 19.46%. In the case of `CC(C)N(C)Cc1cncc2c1CCN(Cc1cccs1)C2.Cl.Cl.Cl`, the “Percent Effect” value (30.3 µM, […]) was found to be 7.349%. For `Fc1cnc(N2CCCC3(CCN(Cc4ccoc4)C3)C2)nc1.O=C(O)C(F)(F)F.O=C(O)C(F)(F)F` (centres undefined), the “Percent Effect” value (30.3 µM, […]) turned out to be 13.62%. On to `COCC1CC2(CCN(CC3CC3)CC2)CN1Cc1ccccn1.O=C(O)C(F)(F)F.O=C(O)C(F)(F)F` (centres undefined), for which the “Percent Effect” value (30.3 µM, […]) is given as 40.82%.
